# Data reported in PubChem BioAssay AID463212 (Sanford-Burnham Center for Chemical Genomics, 2010).
# In all, about 330,000 compounds went through this assay and about 4,400 (1.3%) were called active. The sample as a whole holds a higher share of actives than the screen did. A number with no mark means an inactive call.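 How the source made its calls: active means growth inhibition of the mutant yeast at or above 50%; inactive means the rest.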
# Experiment: growth inhibition of tim23-1 ts yeast – luminescence, uHTS, primary screen (AID 463212);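 further: temperature-sensitive mutant grown at 25 °C; plate controls were DMSO-treated mutant yeast for no effect and medium wells lacking yeast for full effect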
# Conditions: S. cerevisiae tim23-1 growth, BacTiter-Glo luminescence, 24 h; at 20 µM; hits give high values
row,Compound,inhibition
1,CC[C@]12c3[nH]c4ccc(Cl)cc4c3CCN1C(=O)[C@@H](CC(=O)NCCN1CCOCC1)C[C@@H]2C(=O)N1CCN(C(=O)C2CC2)CC1,24.7%
2,Clc1ccc(-c2nnc(-c3ccccc3)nc2N2CCSCC2)cc1,45.4%
3,N/C(=N\OC(=O)CCC1CCCCC1)c1ccccn1,30.2%
4,Cc1cc(C(C)(C)C)cc(C)c1N,9.69%
5,CCCCOc1ccc(C(=O)NCC(=O)OCC(=O)c2c(N)n(C)c(=O)n(C)c2=O)cc1,7.23%
6,Cc1cccc(C)c1NC(=O)C(Cl)C(=O)c1ccccc1 (stereo not given),80.7% (active)
7,CN1C(=O)/C(=N/OC(=O)c2ccccc2Br)c2ccccc21,56.2% (active)
8,COCCn1c(C)cc(C(=O)CN2c3cccc4cccc(c34)S2(=O)=O)c1C,5.11%
9,O=C(N/N=C/c1cccc2cccnc12)[C@H]1C[C@@H]1c1ccccc1,18.6%
10,Cn1nnc2cc(C(=O)NCCC3=CCCCC3)ccc21,-1.3%
11,COc1ccc2nc(NC(=O)NC3CCCCC3)sc2c1,58.4% (active)
12,C=CCNC(=S)N1CCc2[nH]c3ccccc3c2C1,-8.13%
13,Oc1ccc(C2Nc3cccc4cccc(c34)N2)cc1,23.4%
14,Cc1c(CN2CCC(n3nccc3NC(=O)CCc3ccccc3)CC2)cnn1C,3.04%
15,O=C(COC(=O)c1ccc([N+](=O)[O-])cc1Cl)NC(=O)c1ccccc1,-6.06%
16,O=C1NC(Nc2nc3ccccc3s2)(C(F)(F)F)C(=O)N1C1CCCCC1 (stereo not given),58.9% (active)
17,O=C(COc1ccccc1F)Nc1nc(-c2ccccn2)cs1,28.7%
18,Cc1ccc(NN=C2C(=O)OC(C)(C)OC2=O)c(C)c1,-2.58%
19,COc1cc(/C=C2\SC(=O)NC2=O)ccc1OCc1ccc(Cl)nc1,-2.95%
20,CC1CN(C(=O)c2cc(COc3c(F)cccc3F)on2)CCN1C (stereo not given),8.91%
21,COC(=O)[C@]1(C)N[C@H](c2ccc(-c3ccc(Cl)c(Cl)c3)cc2)[C@@H]2C(=O)N(C)C(=O)[C@@H]21,30.7%
22,COc1ccc(C)cc1NC(=O)CSc1nnc(CC(=O)Nc2ccccc2F)n1C,3.22%
23,CCCC(=O)N1CCN(c2nnc(-c3ccc(C)cc3)c3ccccc23)CC1,50.5% (active)
24,CC(C)(C)Nc1nc(-c2ccccn2)nc2ccccc12,-51.4%

row,Compound,inhibition
1,CCCCN1C(=O)CC(N2CCOCC2)C1=O (stereo not given),-1.61%
2,Cc1nn(CC(=O)N2CCCCC2)c(=O)c2nn(-c3ccccc3)c(C)c12,5.69%
3,Clc1ccc(C2CC(c3cccs3)n3ncnc3N2)cc1Cl (stereo not given),50.5% (active)
4,COC(C[C@@H]1O[C@@H]1C(=O)[C@H](C)OCc1ccccc1)OC,-16.7%
5,Cc1nn(CC(=O)NCc2ccccn2)c(C)c1[N+](=O)[O-],24.7%
6,N#Cc1ccccc1S(=O)(=O)N1CCN(Cc2c(O)ccc3ccccc23)CC1,21.3%
7,CCOc1ccc(C(=O)CCC(=O)Nc2ccncc2)cc1,11.8%
8,O=C(CCCN1C(=O)CCC1=O)Nc1ccc(Cl)c(C(F)(F)F)c1,-4.71%
9,Cn1nc(C(F)(F)F)c2cc(C(=O)N3CCOCC3)sc21,3.93%
10,O=C(NC1CCCCC1)c1ccc(-c2ccc(Cl)cc2)o1,45.4%
11,CCOc1cc(-c2nc3cc(C)ccn3c2NCC2CCCO2)ccc1O (stereo not given),18.9%
12,O=C1CC(Sc2ncn[nH]2)C(=O)N1c1ccccc1 (stereo not given),51% (active)
13,CC(C)(COC(=O)Nc1ccccc1)COC(=O)Nc1ccccc1,29.8%
14,Cc1cccc(OCC(=O)Nc2ccc(NC(=O)c3ccco3)c(C)c2)c1,22%
15,CCOC(=O)c1cc2c(=O)n3ccccc3nc2n(CC(C)C)c1=NC(=O)c1c(-c2c(F)cccc2Cl)noc1C,28.6%
16,CC[C@]1(C(=O)OC)[C@H]2C(=O)N(Cc3ccccc3)C(=O)[C@H]2[C@H]2CN=C(SCc3ccc(C#N)cc3)N21,46.4%
17,CCOC(=O)C1CSC(CC(=O)Nc2ccc(OCC)cc2)C(=O)N1 (stereo not given),4.52%
18,COc1ccc(NC(=O)/C(Cl)=C(/Cl)S(=O)Cc2ccc(C)cc2)cn1 (stereo not given),67% (active)
19,CN(CC(=O)Nc1ccccc1[N+](=O)[O-])Cc1ccc(Br)cc1,1.11%
20,Cc1ccc(S(=O)(=O)c2c[nH]c3ccc(C)cc3c2=O)cc1,-5.69%
21,O=C(CC1CCCCC1)NCc1ccccc1,14.8%
22,COc1ccc(CN2CCCCC2C)cc1OC (stereo not given),10.1%
23,CC1Sc2ccc(C(=O)NCc3ccccc3Cl)cc2NC1=O (stereo not given),9.69%
24,COc1ccc(/C=C2/C(=O)N(c3ccccc3)N=C2C)c(OC)c1,52.9% (active)

row,Compound,inhibition
1,COc1cc(NC(=O)c2ccc3c(c2)OCO3)ccc1NC(=O)c1cccs1,-5.22%
2,COc1ccc(C2NC(=O)c3ccccc3N2)cc1 (stereo not given),16.7%
3,COc1cc(NS(=O)(=O)c2ccc(NC(=O)c3ccc(S(=O)(=O)N4CCCCC4)cc3)cc2)ncn1,3.91%
4,Cc1ccc(CS(=O)(=O)c2ncc(Cl)c(C(=O)Nc3nnc(C)s3)n2)cc1,18.2%
5,O=C(NCc1ccc2c(c1)OCO2)c1c(O)nc2sccn2c1=O,68.2% (active)
6,Cc1cc(Cl)ccc1C(=O)C1CCCN(C(=O)c2nonc2C)C1 (stereo not given),41.7%
7,CCCCNC(=O)CCn1nc(-c2ccc(Cl)cc2)ccc1=O,18%
8,CCOc1ccc(CCNC(=O)CCc2nnc3ccc(N4CCCC4)nn23)cc1OCC,10.2%
9,Cc1cccc(NC(=S)NC23CN4CN(CN(C4)C2)C3)c1,1.34%
10,O=C(NC1CC2CCCC(C1)N2C(=O)N1CCCCC1)C1CCCCC1 (stereo not given),19.4%
11,CC(C)C[C@H](NC(=O)NCCc1ccc(Cl)cc1)C(=O)O,9.43%
12,Cc1cc(C)cc(C(=O)OCC(=O)NCCNC(=O)COC(=O)c2cc(C)cc(C)c2)c1,2.3%
13,O=S(=O)(NCCCc1ccccc1)c1ccc(Br)cc1,33.6%
14,Cc1cc(N2CCOCC2)nc2ccc(NC(=S)N3CCN(Cc4ccccc4)CC3)cc12,7.08%
15,O=C1C(=O)N(CC2COc3ccccc3O2)c2ccccc21 (stereo not given),72.4% (active)
16,COc1cccc(N2C(=O)CN(Cc3ccccc3)C2=S)c1,44.3%
17,Cc1ccc2c(c1)C1C[N+](C)(CC(=O)c3ccccc3)CCC1N2C(=O)c1ccccc1Cl (stereo not given),-4.6%
18,O=[N+]([O-])c1ccccc1S(=O)(=O)Nc1cccc2cccnc12,57.4% (active)
19,Cc1ccccc1NCC(=O)N/N=C\c1ccc([N+](=O)[O-])s1,62.7% (active)
20,CCc1ccc(S(=O)(=O)NCC(O)COc2ccc(OC)cc2)cc1 (stereo not given),13.2%
21,CCN(CC(=O)Nc1ccc(OC)cc1)C(=O)CSCc1ccc(C)cc1,25%
22,O=C(c1cc(-c2ccc(O)cc2)on1)N1CCCc2ccccc21,54.2% (active)
23,COc1cc(NS(=O)(=O)c2ccc(N/C=C(\C=O)c3nc4cc(Cl)ccc4o3)cc2)nc(OC)n1,15.4%
24,COC(=O)c1sccc1NC(=O)COc1ccc(Cl)cc1,6.02%

row,Compound,inhibition
1,COc1ccc(/C(N)=N/OC(=O)Oc2ccccc2)cc1,14.8%
2,O=C(N/N=C\c1cccc(Br)c1)c1ccccc1-n1cccc1,53.7% (active)
3,COc1ccc(S(=O)(=O)N2CCOCC2)cc1NC(=O)Cc1c(F)cccc1Cl,5.42%
4,COc1ccc([N+](=O)[O-])cc1-c1nc2ccccc2nc1-c1ccccc1,36.6%
5,O=C(CNC(=O)OCc1ccccc1)Oc1cc2oc(=O)cc(-c3ccccc3)c2cc1Cl,54.3% (active)
6,Cc1cccc(CC(=O)N2CCN=C2SCc2ccc([N+](=O)[O-])cc2)c1,-3.28%
7,O=C(CCc1ccccc1)NNC(=O)COc1ccc(Cl)cc1,7.58%
8,NC(=O)COc1ccc(/C=N/NC(=O)C2CCCN2S(=O)(=O)c2ccc(Cl)cc2)cc1 (stereo not given),4.5%
9,O=C(Cc1ccccc1)NCC1OCCc2ccccc21 (stereo not given),4.02%
10,CC(C)(C)c1ccc(OC2=CS(=O)(=O)c3ccccc32)cc1,20.4%
11,Cc1ccc(C)c(OCc2cc(C(=O)N3CCN(c4cnccn4)CC3)no2)c1,23.9%
12,CC(=O)C1=C(C)NC(C)=C(C(C)=O)C1c1cn(-c2ccccc2)nc1-c1cccs1,29.1%
13,Cc1cccc(C)c1NC(=O)C(c1ccccc1)N1CC(=O)Nc2ccccc21 (stereo not given),21.3%
14,N#C[C@]1(S(=O)(=O)c2ccccc2)C[C@@H]2ON=C(c3cccc(Br)c3)[C@@H]2C1,24.4%
15,O=C1[C@@H](c2ccccc2)[C@@H](c2ccccc2)N1c1cccnc1,70.3% (active)
16,COc1ccc(/C=N/Nc2ccccc2C(=O)O)cc1,17%
17,CCCCN(CCCC)CC(O)Cn1c2ccccc2c(=O)c2ccccc21 (stereo not given),5.18%
18,COc1cc(C2CC(=O)Oc3cc(OC)c(OC)c(OC)c32)cc(OC)c1OC (stereo not given),27.3%
19,Cc1ccccc1OCC(=O)Nc1ccc(N2CCN(C(=O)C(C)C)CC2)c(Cl)c1,52.8% (active)
20,O=C(COc1ccc([N+](=O)[O-])cc1Cl)Nn1cnnc1,6.97%
21,O=C(CN1CCOCC1)N/N=C/c1ccc(-c2ccc(Br)cc2)o1,1.87%
22,Cc1nn(-c2ccccc2)c(Cl)c1/C=C/C(=O)c1ccc(O)cc1,50.6% (active)
23,O=C(Nc1ccccc1)/C(=C\c1ccco1)NC(=O)c1ccco1,17%
